{"source": "PubChem BioAssay AID686979", "about": "(National Center for Advancing Translational Sciences (NCATS), 2013)", "note": "The whole screen tested about 420,000 compounds, of which about 50,000 (12%) were called active. About 26% were inconclusive and are not listed. The sample as a whole holds a higher share of actives than the screen did. Unmarked numbers belong to inactive results. The call rests on the fitted dose curve; in most records, active means well fitted inhibition curve with a large enough effect; inconclusive means small, poorly fitted or top-dose-only effect; inactive means flat fitted curve, though single readings scatter. Where a SMILES comes first, the peptide text is derived from it. The star is where a group is joined. Bz = O=C(c1ccccc1)*"}
{"test": "qHTS for Inhibitors of human tyrosyl-DNA phosphodiesterase 1 (TDP1): qHTS in cells in presence of CPT; further: nearly all actives have a fitted effect of over 55% in size; further: potency means the concentration at half of the fitted maximal effect; on activity change, negative = growth inhibition: on the % scale 0 is the no-effect control and ±100 the full control effect", "conditions": "chicken DT40 Tdp1-/-;hTDP1 cells + 20 nM CPT, ATP luminescence, 48 h; series mostly up to 46.2 µM; activity change, negative = growth inhibition: at the top concentration", "method_in_brief": "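Cell growth measured by CellTiter-Glo luminescence after a minimum 48 h, 37 C compound exposure with 20 nM CPT in Tdp1-knockout DT40 cells stably expressing hTDP1, seeded 400/well; qHTS titration format.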", "units": {"activity change, negative = growth inhibition": "%"}}
{"smiles": "CC(C)n1c(O)c(N=Nc2ccccn2)c2ccccc21", "activity change, negative = growth inhibition": -9.09}
{"smiles": "O=C(N/N=C/c1coc2ccccc2c1=O)c1cc2ccccc2o1", "activity change, negative = growth inhibition": -2.89}
{"smiles": "O=C(CCCCCn1c(=O)[nH]c2ccccc2c1=O)NCCc1c[nH]c2ccccc12", "activity change, negative = growth inhibition": -24.7}
{"smiles": "O=C(CSc1ncn[nH]1)Nc1ccc(Br)cc1Br", "activity change, negative = growth inhibition": -2.92}
{"smiles": "CC(=O)CCC(=O)c1ccc2ccccc2c1", "activity change, negative = growth inhibition": 5.57}
{"smiles": "COc1cccc(N(CC(=O)N2CCc3ccccc3C2)S(C)(=O)=O)c1", "activity change, negative = growth inhibition": -6.48}
{"smiles": "COc1ccc(NC(=O)CNC(=O)Cc2ccccc2)cc1OC", "activity change, negative = growth inhibition": 1.52}
{"smiles": "COc1ccc(CCNC(=O)CCCCCNC(=O)N2CCn3c2nc2ccccc23)cc1OC", "activity change, negative = growth inhibition": -9.27}
{"smiles": "S=C(Nc1ccc(Br)cc1Cl)N1CCC2(CC1)OCCO2", "activity change, negative = growth inhibition": -0.753}
{"smiles": "COC(=O)c1ccc2c(c1)S(=O)(=O)NC2C", "note": "(configuration not stated)", "activity change, negative = growth inhibition": 7.67}
{"smiles": "Cc1cc(OCC(=O)NC2CCN(C)CC2)ccc1[N+](=O)[O-]", "activity change, negative = growth inhibition": -5.16}
{"smiles": "O=C(Cc1ccc(Cl)cc1)NC1CCS(=O)(=O)C1", "note": "(configuration not stated)", "activity change, negative = growth inhibition": -2.99}
{"smiles": "COc1ccc(NC(=O)C(C)N2c3cccc4cccc(c34)S2(=O)=O)c(OC)c1", "note": "(configuration not stated)", "activity change, negative = growth inhibition": -28.9}
{"smiles": "O=C(CCc1ccccc1)Nc1cccc(-c2nnc(-c3ccco3)o2)c1", "Potency": "25.9 µM (active)"}
{"smiles": "O=C(OCc1nc2ccccc2[nH]1)C1CCCCC1", "activity change, negative = growth inhibition": -15.7}
{"smiles": "O=C(Nc1ccc(-c2cscn2)cc1)C1CCCN(Cc2ccc(CO)o2)C1", "note": "(configuration not stated)", "activity change, negative = growth inhibition": -16.9}
{"smiles": "CCCCOc1ccc(C(=O)NCc2ccncc2)cc1", "activity change, negative = growth inhibition": -27.1}
{"smiles": "Cc1cc(C)n(-c2cc(Oc3ccccc3)ncn2)n1", "activity change, negative = growth inhibition": -11.2}
{"smiles": "COc1ccc2c(c1)c(=Cc1ccc(N(C)C)cc1)c1cc(-c3ccccc3)[n+](C)n12", "Potency": "0.92 µM (active)"}
{"smiles": "CCOC(=O)N1CCN(C(=O)C2CCCN(c3ncnc4c3sc3cccc(F)c34)C2)CC1", "note": "(configuration not stated)", "activity change, negative = growth inhibition": -104}
{"smiles": "O=C(NC(Cc1ccccc1)C(=O)N1CCCC1C(=O)O)c1ccccc1", "note": "(stereo not drawn) (Bz-Phe-Pro-OH; configuration not given here)", "activity change, negative = growth inhibition": 9.2}
{"smiles": "C=CCN1C(=O)c2ccc(C(=O)N3CCC(C(=O)OCC)CC3)cc2C1=O", "activity change, negative = growth inhibition": 1.36}
{"smiles": "Cc1ccc(-c2cn3c(n2)sc2cc(C(=O)NCCCc4ccccc4)ccc23)cc1", "Potency": "14.6 µM (active)"}
{"smiles": "CCOc1ccccc1-c1nc(CN2CCC(C(=O)N3CCOCC3)CC2)c(C)o1", "activity change, negative = growth inhibition": 3.81}
{"smiles": "O=C(CN1CCN(c2ccccc2)CC1)Nc1ccc(F)cc1", "activity change, negative = growth inhibition": 4.73}
{"smiles": "CN(CC(=O)NCCc1ccccn1)S(=O)(=O)c1ccc(Cl)cc1", "activity change, negative = growth inhibition": 3.55}
{"smiles": "Cc1ccc(OCCOCCOc2ccc(Br)cc2/C=N\\NC(=O)c2ccncc2)cc1", "Potency": "18.4 µM (active)"}
{"smiles": "CCc1c(C)nc(SCC(=O)NC2CCCC2)[nH]c1=O", "activity change, negative = growth inhibition": -2.07}
{"smiles": "Cc1cccc(C(=O)N2CCN(S(=O)(=O)N3CCCCC3)CC2)c1", "activity change, negative = growth inhibition": -15.7}
{"smiles": "CC1CC(C)CN(CCOc2cccc3ccccc23)C1", "note": "(configuration not stated)", "activity change, negative = growth inhibition": -22.3}
{"smiles": "Cc1c(Br)c([N+](=O)[O-])nn1C(C)C(=O)Nc1nccs1", "note": "(configuration not stated)", "activity change, negative = growth inhibition": -29.9}
{"smiles": "COc1ccc(OC)c(-n2c(=S)[nH]c3cc(C(=O)N4CCCCC4)ccc3c2=O)c1", "activity change, negative = growth inhibition": -5.5}
{"smiles": "CCNC(=O)N1CCCC(C(=O)c2ccc(-c3ccccc3)cc2)C1", "note": "(configuration not stated)", "Potency": "20.6 µM (active)"}
{"smiles": "O=C(Cc1ccc(Cl)cc1)c1ccccc1", "activity change, negative = growth inhibition": 3.05}
{"smiles": "COc1ccc(NC(C)=O)cc1NC(=O)CN1CCN(c2ccccn2)CC1", "activity change, negative = growth inhibition": -8.19}
{"smiles": "COc1ccc(C(=O)OCC(=O)c2ccc(Cl)s2)c(OC)c1OC", "activity change, negative = growth inhibition": -13.5}
{"smiles": "COc1ccc(/C=N\\NC(=O)c2sc(N)nc2C)cc1OC", "activity change, negative = growth inhibition": -28.3}
{"smiles": "COc1ccc(NC(=O)C2C3CCC(O3)C2C(=O)O)cc1OC", "note": "(configuration not stated)", "activity change, negative = growth inhibition": -3.95}
{"smiles": "COC(=O)c1ccc(COc2ccc(/C=N/NC(=O)C(=O)Nc3ccc(OC)cc3)cc2OC)o1", "activity change, negative = growth inhibition": -8.05}
{"smiles": "NNC(=O)c1oc2nc(-c3ccccc3)cc(-c3ccco3)c2c1N", "activity change, negative = growth inhibition": -7.63}
{"smiles": "CCOc1ccc(NC(=O)CCC(=O)N/N=C/c2ccc([N+](=O)[O-])s2)cc1", "Potency": "10.3 µM (active)"}
{"smiles": "CCc1ccccc1NC(=O)/C(=C/c1ccccc1)c1ccccc1", "Potency": "20.6 µM (active)"}
{"smiles": "O=C(COc1ccccc1)N1CCc2ccccc2C1", "activity change, negative = growth inhibition": -6.77}
{"smiles": "CCCC(=O)Nc1ncnc2c1ncn2[C@@H]1O[C@@H]2OP(=O)(O)OC[C@H]2[C@H]1OC(=O)CCC", "activity change, negative = growth inhibition": 3.57}
{"smiles": "COCCn1c(CCC(=O)Nc2cc(C)ccc2C)nc2cccnc21", "activity change, negative = growth inhibition": -9.25}
{"smiles": "CN(Cc1ccc(F)cc1Cl)S(=O)(=O)c1cccs1", "activity change, negative = growth inhibition": -6.15}
{"smiles": "CN(C)NC(=O)C(NC(=O)c1ccc(N)cc1)C12CC3CC(CC(C3)C1)C2", "note": "(configuration not stated)", "activity change, negative = growth inhibition": 1.22}
{"smiles": "O=C(NCCN1CCOCC1)c1cccc(S(=O)(=O)Nc2ccc(F)cc2)c1", "activity change, negative = growth inhibition": -5.32}
{"smiles": "O=C(Cn1cnc2c(cnn2-c2ccc(F)cc2)c1=O)NCCc1ccccc1", "activity change, negative = growth inhibition": -16.9}
{"smiles": "CCOc1cc(/C=N/NC(=O)c2ccc(CSc3nncn3C)cc2)ccc1OCC(=O)N1CCOCC1", "activity change, negative = growth inhibition": 0.321}
{"smiles": "CCCc1c2oc(C(=O)O)cc(=O)c2cc2c(=O)cc(C(=O)O)n(CC)c12", "activity change, negative = growth inhibition": 16.1}
{"smiles": "CC(=O)[C@@]12O[C@@H]1C[C@H]1[C@@H]3CC[C@H]4C[C@@H](O)CC[C@]4(C)[C@H]3CC[C@@]12C", "activity change, negative = growth inhibition": -12.2}
{"smiles": "Cc1ccc(C)c(NC(=O)CN(C)C(=O)c2ccc3ncsc3c2)c1", "activity change, negative = growth inhibition": -23}
{"smiles": "N#Cc1c(NCCO)ccc([N+](=O)[O-])c1NCCO", "activity change, negative = growth inhibition": 7.25}
{"smiles": "CC1(C(=O)NS(=O)(=O)c2cccc(OC(F)F)c2)CCN1C(=O)COc1ccc(Cl)cc1", "note": "(configuration not stated)", "Potency": "inactive"}
{"smiles": "Cc1cc(C)c(CN2CCN(C(=O)Cn3ccc(NC(=O)OCc4ccccc4)nc3=O)CC2)c(C)c1", "Potency": "5.17 µM (active)"}
{"smiles": "C[C@H](CO)N1C[C@H](C)[C@@H](CN(C)C(=O)Nc2ccc3c(c2)OCO3)Oc2c(cccc2N(C)C)C1=O", "activity change, negative = growth inhibition": -18.9}
{"smiles": "COc1cccc(C(=O)Nc2ccc(N3CCN(C(=O)c4ccco4)CC3)cc2)c1", "Potency": "14.6 µM (active)"}
{"smiles": "CCC(CC)C(=O)Nc1c2c(nn1-c1ccc(C)cc1)CS(=O)(=O)C2", "activity change, negative = growth inhibition": -16.7}
{"smiles": "COc1ccc(Nc2nc(Cl)nc(NCc3ccco3)n2)cc1", "activity change, negative = growth inhibition": -16.7}
{"smiles": "COCCn1c(CN2CCC(Cc3ccccc3)CC2)nc2c1c(=O)n(C)c(=O)n2C", "Potency": "8.2 µM (active)"}
{"smiles": "CCOc1ccc(NC(=O)CN(C)C(=O)Cc2sc(C)nc2-c2ccc(F)cc2)cc1OCC", "activity change, negative = growth inhibition": -19}
{"smiles": "COc1ccc(C(=O)N[C@H](C(=O)NCc2ccccc2)C(C)C)cc1", "activity change, negative = growth inhibition": 1.15}
{"smiles": "CCOc1ccc(C2c3[nH]c4ccccc4c3CCN2Cc2cccn2-c2ncccn2)cc1", "note": "(configuration not stated)", "Potency": "20.6 µM (active)"}
{"smiles": "COC(=O)[C@@]1(Cc2ccc(OC)cc2)[C@H]2c3cc(C(=O)N4CCCC4)n(Cc4ccc(OC(F)(F)F)cc4)c3C[C@H]2CN1C(=O)c1ccccc1", "Potency": "16.4 µM (active)"}
{"smiles": "Cc1ccccc1N1CC(C(=O)Nc2nnc(SCCC3OCCO3)s2)CC1=O", "note": "(configuration not stated)", "activity change, negative = growth inhibition": -1}
{"smiles": "COc1ccc(-c2cc(C(=O)NCCCN3CCCC3=O)c3ccccc3n2)cc1OC", "activity change, negative = growth inhibition": -21.6}
